Test [1] concerns the target MAP/microtubule affinity-regulating kinase 3 (Homo sapiens) (UniProt P27448). The conditions noted are these: at 1 µM.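 Note: reported values are averaged percent inhibition of MARK3.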
Test [2] has as its target T1, MAP/microtubule affinity-regulating kinase 4 (Homo sapiens) (UniProt Q96L34).
T1 sequence (whole entry): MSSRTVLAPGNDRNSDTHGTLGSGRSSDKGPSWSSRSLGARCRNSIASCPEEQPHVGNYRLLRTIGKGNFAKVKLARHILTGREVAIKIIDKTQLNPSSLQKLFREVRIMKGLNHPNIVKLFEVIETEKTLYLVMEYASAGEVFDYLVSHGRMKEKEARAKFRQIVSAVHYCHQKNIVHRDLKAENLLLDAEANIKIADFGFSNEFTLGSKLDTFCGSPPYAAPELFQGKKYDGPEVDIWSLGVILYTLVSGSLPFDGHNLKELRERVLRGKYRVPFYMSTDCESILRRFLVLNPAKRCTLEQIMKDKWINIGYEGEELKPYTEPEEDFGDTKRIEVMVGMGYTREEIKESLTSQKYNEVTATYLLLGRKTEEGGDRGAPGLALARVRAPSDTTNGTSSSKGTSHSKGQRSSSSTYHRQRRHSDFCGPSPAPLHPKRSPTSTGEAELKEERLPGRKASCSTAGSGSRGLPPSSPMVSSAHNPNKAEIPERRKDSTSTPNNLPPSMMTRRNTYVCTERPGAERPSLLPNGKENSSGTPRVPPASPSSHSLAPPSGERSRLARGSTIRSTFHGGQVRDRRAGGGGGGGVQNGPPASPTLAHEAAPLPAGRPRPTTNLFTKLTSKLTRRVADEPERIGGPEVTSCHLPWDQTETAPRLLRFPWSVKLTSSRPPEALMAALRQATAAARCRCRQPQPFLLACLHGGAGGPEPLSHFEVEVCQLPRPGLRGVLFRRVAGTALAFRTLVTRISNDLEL
To be noted: at 0.1 µM.

Test [3] deals with T1, MAP/microtubule affinity-regulating kinase 4 (Homo sapiens). To be noted: at 1 µM.
The target in test [4] is Maternal embryonic leucine zipper kinase (Homo sapiens) (UniProt Q14680). To be noted: at 0.1 µM.
Chain of Maternal embryonic leucine zipper kinase (Homo sapiens) (Q14680 whole entry, looked up): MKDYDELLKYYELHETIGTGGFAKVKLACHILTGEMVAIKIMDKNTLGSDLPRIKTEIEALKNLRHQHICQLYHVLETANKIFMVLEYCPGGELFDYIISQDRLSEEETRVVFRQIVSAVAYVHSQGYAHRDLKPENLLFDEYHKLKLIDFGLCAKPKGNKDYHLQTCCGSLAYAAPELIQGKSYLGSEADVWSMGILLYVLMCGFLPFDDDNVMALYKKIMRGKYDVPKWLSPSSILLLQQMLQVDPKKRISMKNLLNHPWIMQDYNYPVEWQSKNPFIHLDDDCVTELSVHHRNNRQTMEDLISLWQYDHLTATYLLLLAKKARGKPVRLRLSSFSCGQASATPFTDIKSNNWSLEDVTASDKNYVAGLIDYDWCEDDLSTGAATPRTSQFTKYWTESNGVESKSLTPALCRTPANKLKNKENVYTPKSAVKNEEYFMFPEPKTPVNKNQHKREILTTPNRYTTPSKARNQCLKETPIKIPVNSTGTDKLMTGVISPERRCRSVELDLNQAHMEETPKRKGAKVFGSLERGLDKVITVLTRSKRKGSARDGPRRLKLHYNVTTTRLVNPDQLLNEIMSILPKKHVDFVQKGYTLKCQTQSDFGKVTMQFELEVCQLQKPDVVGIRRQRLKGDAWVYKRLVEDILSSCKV
For test [5] the target is unchanged. To be noted: at 1 µM.
For test [6], the target named is MAP kinase-interacting serine/threonine-protein kinase 1 (Homo sapiens) (UniProt Q9BUB5). To be noted: at 0.1 µM.
Chain of MAP kinase-interacting serine/threonine-protein kinase 1 (Homo sapiens) (Q9BUB5 whole entry, looked up): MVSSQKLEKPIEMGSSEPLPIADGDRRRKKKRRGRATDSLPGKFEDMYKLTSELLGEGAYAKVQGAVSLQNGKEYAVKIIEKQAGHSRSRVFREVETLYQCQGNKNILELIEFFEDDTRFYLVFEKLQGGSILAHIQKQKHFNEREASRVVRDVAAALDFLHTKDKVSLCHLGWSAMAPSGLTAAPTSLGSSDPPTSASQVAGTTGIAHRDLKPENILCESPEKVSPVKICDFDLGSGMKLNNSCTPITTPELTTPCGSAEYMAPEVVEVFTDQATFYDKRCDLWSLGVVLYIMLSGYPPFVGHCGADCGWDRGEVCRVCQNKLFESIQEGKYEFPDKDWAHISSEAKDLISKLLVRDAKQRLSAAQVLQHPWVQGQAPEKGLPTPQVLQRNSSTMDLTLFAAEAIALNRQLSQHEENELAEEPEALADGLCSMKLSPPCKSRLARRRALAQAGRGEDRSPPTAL
The target is the same in test [7]. The conditions noted are these: at 1 µM.
Test [8] addresses MAP kinase-interacting serine/threonine-protein kinase 2 (Homo sapiens) (UniProt Q9HBH9). To be noted: at 0.1 µM.
The target is the same in test [9]. To be noted: at 1 µM.
The target of test [10] is Serine/threonine-protein kinase MARK2 (Homo sapiens) (UniProt Q7KZI7). The conditions noted are these: at 0.1 µM.
Test [11] shares this target. To be noted: at 1 µM.
The target of test [12] is PAS domain-containing serine/threonine-protein kinase (Homo sapiens) (UniProt Q96RG2). The conditions noted are these: at 0.1 µM.
Chain of PAS domain-containing serine/threonine-protein kinase (Homo sapiens) (Q96RG2 whole entry, the tested form may be a part): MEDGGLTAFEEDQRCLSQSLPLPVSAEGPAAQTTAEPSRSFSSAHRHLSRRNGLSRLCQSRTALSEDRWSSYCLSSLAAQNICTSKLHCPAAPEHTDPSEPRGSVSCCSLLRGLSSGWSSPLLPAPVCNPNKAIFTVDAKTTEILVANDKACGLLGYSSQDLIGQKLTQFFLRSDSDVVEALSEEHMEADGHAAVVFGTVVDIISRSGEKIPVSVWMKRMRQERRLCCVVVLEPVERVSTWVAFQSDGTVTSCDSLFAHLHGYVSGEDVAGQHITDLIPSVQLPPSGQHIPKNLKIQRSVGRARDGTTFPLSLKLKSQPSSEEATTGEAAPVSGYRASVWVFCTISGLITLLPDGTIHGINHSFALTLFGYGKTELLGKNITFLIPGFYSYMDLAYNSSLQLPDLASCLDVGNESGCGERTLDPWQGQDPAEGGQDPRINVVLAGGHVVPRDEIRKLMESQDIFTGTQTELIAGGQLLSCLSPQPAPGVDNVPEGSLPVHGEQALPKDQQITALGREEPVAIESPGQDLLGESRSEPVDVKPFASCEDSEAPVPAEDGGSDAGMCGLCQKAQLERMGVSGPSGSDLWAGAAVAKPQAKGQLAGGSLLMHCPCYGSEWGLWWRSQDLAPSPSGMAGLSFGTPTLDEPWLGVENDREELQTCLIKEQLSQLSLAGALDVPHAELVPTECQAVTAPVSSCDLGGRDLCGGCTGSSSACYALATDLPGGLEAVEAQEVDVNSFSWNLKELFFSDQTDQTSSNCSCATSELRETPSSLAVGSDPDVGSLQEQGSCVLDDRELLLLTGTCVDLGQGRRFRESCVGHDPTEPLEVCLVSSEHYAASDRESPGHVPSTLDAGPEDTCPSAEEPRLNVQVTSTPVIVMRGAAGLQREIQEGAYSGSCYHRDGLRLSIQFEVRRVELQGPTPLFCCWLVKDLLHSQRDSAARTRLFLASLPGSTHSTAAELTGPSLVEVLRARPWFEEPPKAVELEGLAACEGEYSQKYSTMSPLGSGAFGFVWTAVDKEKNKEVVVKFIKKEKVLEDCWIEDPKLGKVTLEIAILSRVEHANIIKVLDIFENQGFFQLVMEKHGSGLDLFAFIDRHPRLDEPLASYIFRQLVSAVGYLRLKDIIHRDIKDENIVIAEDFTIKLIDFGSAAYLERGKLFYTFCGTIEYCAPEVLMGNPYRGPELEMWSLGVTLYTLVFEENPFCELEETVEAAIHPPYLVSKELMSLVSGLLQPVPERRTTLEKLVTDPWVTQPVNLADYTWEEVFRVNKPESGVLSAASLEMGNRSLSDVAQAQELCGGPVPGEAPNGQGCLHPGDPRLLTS
Test [13] shares this target. To be noted: at 1 µM.
The target in test [14] is Phosphorylase b kinase gamma catalytic chain, skeletal muscle/heart isoform (Homo sapiens) (UniProt Q16816). To be noted: at 0.1 µM.
Chain of Phosphorylase b kinase gamma catalytic chain, skeletal muscle/heart isoform (Homo sapiens) (Q16816 whole entry, looked up, canonical isoform): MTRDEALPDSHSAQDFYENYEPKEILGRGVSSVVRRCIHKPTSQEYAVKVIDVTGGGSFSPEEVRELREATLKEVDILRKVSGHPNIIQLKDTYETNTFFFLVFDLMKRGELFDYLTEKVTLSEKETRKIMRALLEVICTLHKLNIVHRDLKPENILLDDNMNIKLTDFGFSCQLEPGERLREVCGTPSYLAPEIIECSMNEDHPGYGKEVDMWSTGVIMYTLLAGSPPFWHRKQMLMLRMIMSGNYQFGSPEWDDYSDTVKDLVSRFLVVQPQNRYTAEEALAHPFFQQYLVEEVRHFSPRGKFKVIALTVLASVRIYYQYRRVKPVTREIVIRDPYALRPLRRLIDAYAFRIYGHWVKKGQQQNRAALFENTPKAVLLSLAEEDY
For test [15] the target is unchanged. To be noted: at 1 µM.
The target of test [16] is T2, Phosphorylase b kinase gamma catalytic chain, liver/testis isoform (Homo sapiens) (UniProt P15735).
T2 sequence (whole entry): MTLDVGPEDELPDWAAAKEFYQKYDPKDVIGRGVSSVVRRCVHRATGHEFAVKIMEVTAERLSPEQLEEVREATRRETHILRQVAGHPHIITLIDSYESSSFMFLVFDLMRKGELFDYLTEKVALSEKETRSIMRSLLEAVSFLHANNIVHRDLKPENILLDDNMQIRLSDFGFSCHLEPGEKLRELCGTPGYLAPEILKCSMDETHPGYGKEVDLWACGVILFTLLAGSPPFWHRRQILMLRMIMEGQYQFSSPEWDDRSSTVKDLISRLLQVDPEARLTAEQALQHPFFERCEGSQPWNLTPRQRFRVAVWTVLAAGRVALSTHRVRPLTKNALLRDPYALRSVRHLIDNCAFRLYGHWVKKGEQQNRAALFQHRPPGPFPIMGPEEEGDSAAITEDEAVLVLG
The conditions noted are these: at 0.1 µM.

In test [17] the target is T2, Phosphorylase b kinase gamma catalytic chain, liver/testis isoform (Homo sapiens). To be noted: at 1 µM.
The target of test [18] is Serine/threonine-protein kinase pim-1 (Homo sapiens) (UniProt P11309). To be noted: at 0.1 µM.
Chain of Serine/threonine-protein kinase pim-1 (Homo sapiens) (P11309 whole entry, looked up): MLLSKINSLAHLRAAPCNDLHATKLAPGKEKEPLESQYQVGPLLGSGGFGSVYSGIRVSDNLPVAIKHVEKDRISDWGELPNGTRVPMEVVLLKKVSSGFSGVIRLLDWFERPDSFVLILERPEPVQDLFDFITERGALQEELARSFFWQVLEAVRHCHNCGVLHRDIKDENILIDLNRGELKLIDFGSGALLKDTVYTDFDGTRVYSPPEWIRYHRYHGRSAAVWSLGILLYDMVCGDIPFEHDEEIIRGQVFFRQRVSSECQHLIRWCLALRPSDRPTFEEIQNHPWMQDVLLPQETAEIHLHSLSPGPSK
Test [19] shares this target. To be noted: at 1 µM.
Test [20] concerns the target Serine/threonine-protein kinase pim-2 (Homo sapiens) (UniProt Q9P1W9). To be noted: at 0.1 µM.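 Note: reported value is the mean percent inhibition of PIM2, measured in the GSK PKIS kinase inhibitor set screen.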

Molecules are shown by their SMILES. Where “and” joins values, the source holds several entries; their conditions need not be identical. Equal entries are not always repeated.

A word on the inhibition: it is the drop in the measured response relative to a control, in per cent.

Chain of MAP/microtubule affinity-regulating kinase 3 (Homo sapiens) (P27448 whole entry, looked up): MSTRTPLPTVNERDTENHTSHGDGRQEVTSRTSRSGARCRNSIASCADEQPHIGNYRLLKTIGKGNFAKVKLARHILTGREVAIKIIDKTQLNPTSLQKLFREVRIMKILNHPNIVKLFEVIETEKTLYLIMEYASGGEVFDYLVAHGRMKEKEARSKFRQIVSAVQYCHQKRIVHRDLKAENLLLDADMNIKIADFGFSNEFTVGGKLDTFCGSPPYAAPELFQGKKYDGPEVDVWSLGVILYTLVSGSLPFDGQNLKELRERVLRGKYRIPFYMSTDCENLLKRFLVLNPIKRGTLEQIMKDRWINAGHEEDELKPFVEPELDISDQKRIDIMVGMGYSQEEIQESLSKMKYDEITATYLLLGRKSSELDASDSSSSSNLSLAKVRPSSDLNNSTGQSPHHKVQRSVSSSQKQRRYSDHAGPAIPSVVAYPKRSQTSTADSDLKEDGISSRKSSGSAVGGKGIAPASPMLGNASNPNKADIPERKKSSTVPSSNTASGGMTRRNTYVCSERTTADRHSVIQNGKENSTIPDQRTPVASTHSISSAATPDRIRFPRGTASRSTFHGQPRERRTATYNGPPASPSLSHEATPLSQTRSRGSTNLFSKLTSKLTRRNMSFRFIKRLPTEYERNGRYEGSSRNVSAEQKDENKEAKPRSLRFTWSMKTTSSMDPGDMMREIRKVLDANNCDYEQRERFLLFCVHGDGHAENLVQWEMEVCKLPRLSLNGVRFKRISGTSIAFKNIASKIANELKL
Chain of Serine/threonine-protein kinase pim-2 (Homo sapiens) (Q9P1W9 whole entry, looked up): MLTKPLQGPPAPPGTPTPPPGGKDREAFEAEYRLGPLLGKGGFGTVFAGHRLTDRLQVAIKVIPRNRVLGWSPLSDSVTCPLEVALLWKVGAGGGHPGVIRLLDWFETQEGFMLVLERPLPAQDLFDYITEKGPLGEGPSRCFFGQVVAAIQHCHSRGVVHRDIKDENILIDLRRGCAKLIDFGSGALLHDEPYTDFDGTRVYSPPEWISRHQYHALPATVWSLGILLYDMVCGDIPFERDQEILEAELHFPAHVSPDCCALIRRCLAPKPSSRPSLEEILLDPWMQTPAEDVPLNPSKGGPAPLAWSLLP
Chain of MAP kinase-interacting serine/threonine-protein kinase 2 (Homo sapiens) (Q9HBH9 whole entry, looked up): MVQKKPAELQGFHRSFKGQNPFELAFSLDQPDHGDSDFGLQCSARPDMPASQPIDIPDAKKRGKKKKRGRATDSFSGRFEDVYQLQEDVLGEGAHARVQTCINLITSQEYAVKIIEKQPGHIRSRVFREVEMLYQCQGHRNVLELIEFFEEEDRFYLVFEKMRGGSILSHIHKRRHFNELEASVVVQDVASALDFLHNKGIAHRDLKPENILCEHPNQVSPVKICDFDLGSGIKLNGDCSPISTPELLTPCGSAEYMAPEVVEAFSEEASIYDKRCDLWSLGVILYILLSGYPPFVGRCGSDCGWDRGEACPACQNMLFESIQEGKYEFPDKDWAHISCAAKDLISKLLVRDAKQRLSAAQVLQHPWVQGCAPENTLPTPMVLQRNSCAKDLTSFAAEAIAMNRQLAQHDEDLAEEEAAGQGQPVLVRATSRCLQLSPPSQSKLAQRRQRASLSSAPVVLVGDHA

Regarding `Fc1cccc(COc2ccc(Nc3ncncc3C#Cc3ccccc3)cc2Cl)c1`, the inhibition in test [1] turned out to be 4.26%; in [2] it was 0.48%; in test [3], 1.07%; in test [4] it was 3.34%; in test [5], 4.69%; in test [6] it was 3.32%. The inhibition in test [7] amounted to 11.8%; in test [8] it was 2.53%; in [9], 6.84%; in test [10] it was 0.96%; in test [11], 1.05%; in [12] it was 0.76%. Besides, the inhibition turned out to be 1.64% in test [13]; 3.8% in test [14]; 5.87% in test [15]; 5.59% in test [16]; 8.15% in test [17]; 0.46% in [18]. The inhibition in [19] was 1.07%; in test [20] it was 0.52%.
For `COc1cc(Nc2ncc(-c3ccccc3)o2)cc(OC)c1`, the inhibition in test [1] worked out at 2.48%; in [2], 1.86%; in test [3] it was 3.56%; in test [4] it was 4.58%; in test [5], 5.97%; in test [6], 3.84%. Further, the inhibition in test [7] is 10.8%; in [8] it was 1.3%; in test [9] it was 12.4%; in [10] it was -1.15%; in test [11], 2.52%; in test [12], -1.02%. The inhibition is -0.79% in [13]; 5.83% in test [14]; 14.1% in [15]; 4.54% in test [16]; 5.45% in test [17]; 1.14% in [18]. Also, the results for the inhibition in [19] and in [20] were 1.63% and 0.58%, respectively.
For the compound `Cc1cc(O)cc(C)c1/C=C/c1cncc(C(=O)OC(C)(C)C)c1`, the inhibition in test [1] turned out to be 1.89%; in test [2], 0.38%; in test [3], 0.19%; in test [4] it was 3.07%; in test [5], 5.89%; in [6], 4.59%. Moreover, the inhibition in test [7] is 16.7%; in [8], 1.84%; in test [9] it was 9.67%; in [10], 0.13%; in test [11], 1.18%; in [12] it was -0.08%. For the same compound, the inhibition in [13] is 0.02%; in [14] it was 3.95%; in [15], -7.1%; in test [16], 3.11%; in test [17], 1.25%; in [18] it was 0.18%. Besides, the figures for the inhibition in test [19] and in test [20] were 0.23% and 0.32%, respectively.
On to `CN1CCC(C(=O)Nc2n[nH]c3nc(-c4ccc(O)cc4)c(Br)cc23)CC1`, for which the inhibition in test [1] is 2.99% and 3.23%; in test [2], 2.14% and -0.03%; in test [3], 4.18% and 0.65%; in test [4], 3.6% and 2.34%; in test [5] it was 11.7% and 8.84%; in test [6] it was 55.1% and 58%. For the same compound, the inhibition is 77.6% and 84.9% in test [7]; 6.5% and 5.49% in test [8]; 36.9% and 34.7% in test [9]; 1.43% and -2.51% in test [10]; 2.87% and -0.48% in test [11]; 0.12% and 1.36% in test [12]. Moreover, the inhibition in [13] is 1.4% and -0.48%; in test [14] it was 7.58% and -0.16%; in test [15], 16.1% and 3.32%; in test [16], 4.67% and 1.73%; in [17] it was 9.01% and 2.52%; in test [18] it was 5.3% and 6.07%. In addition, the inhibition in test [19] is 34.8% and 33.4%; in test [20] it was -0.97% and 1.73%.
For `Cn1c(-c2nonc2N)nc2cnccc21`, the inhibition turned out to be 9.08% in [1]; 1.25% in test [2]; 3.94% in test [3]; 7.95% in [4]; 22.1% in test [5]; 3.39% in [6]. Further, the inhibition in test [7] was determined as 7.55%; in [8], 2.67%; in test [9], 16.9%; in [10], 0.44%; in test [11], 4.69%; in [12], 0.4%. Moreover, the inhibition in test [13] was -0.76%; in test [14], 1.82%; in test [15], 0.15%; in [16], 4.05%; in test [17], 1.59%; in test [18] it was 2.15%. Also, the inhibition is 16.4% in [19] and -0.31% in test [20].
On to `COc1cccc(Nc2nccc(-c3cnn4ncccc34)n2)c1`, for which the inhibition in test [1] is 29.6%; in [2], 0.65%; in [3] it was 17.3%; in test [4] it was 5.16%; in test [5], 52.3%; in test [6], 2.14%. Moreover, the inhibition in [7] was 11.3%; in test [8], 3.27%; in [9], 22.7%; in [10], 1.23%; in [11] it was 21.4%; in [12] it was -0.19%. The inhibition in test [13] is -1.63%; in test [14] it was 2.67%; in [15] it was 27.6%; in [16] it was 4.4%; in test [17], 18.8%; in test [18], 0.85%. Besides, the inhibition in test [19] turned out to be 6.56%; in test [20], 0.37%.

The values are drawn from ChEMBL document CHEMBL1961873, “Compounds: GSK PKIS; Assays: Nanosyn kinase panel” (2012).
